Molecules are shown by their SMILES. The panel holds about 83,000 compounds, 20% with a hit somewhere; the sample as a whole holds those more often.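 Percent growth is the endpoint: 0 to 100 indicates growth inhibition (40 means 60% inhibition), 0 means no net growth, and negative values indicate cell death.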 Values without a mark were called inactive. Active and inactive are the calls of the source. The calls were made as follows: active = growth percent below 10; inactive = the rest.

The values below come from PubChem BioAssay (NCI).

What all share (assay): NCI-60 one-dose screen, 48 h (100 = growth as untreated, 0 = no growth, -100 = all killed)
The test system of one test is EKVX NSCLC. Conditions: 10 µM unless noted.
Another test deals with SN12C renal. Conditions: 10 µM unless noted.
A further test concerns UO-31 renal. Conditions: 10 µM unless noted.
A further test concerns TK-10 renal. Conditions: 10 µM unless noted.
The test system of the next test is ACHN renal. Conditions: 10 µM unless noted.
The test system of another test is CAKI-1 renal. Conditions: 10 µM.
The next test deals with A498 renal. Conditions: 10 µM unless noted.
The test system of a further test is CCRF-CEM leukemia. Conditions: 10 µM unless noted.
The subject of the next test is MOLT-4 leukemia. Conditions: 10 µM unless noted.
The next test concerns SR leukemia. Conditions: 10 µM unless noted.
A further test has as its system RPMI-8226 leukemia. Conditions: 10 µM unless noted.
The test system of the next test is OVCAR-8 ovarian. Conditions: 10 µM unless noted.
In another test the test system is OVCAR-5 ovarian. Conditions: 10 µM unless noted.
In the next test the test system is OVCAR-4 ovarian. Conditions: 10 µM unless noted.
The next test concerns SK-OV-3 ovarian. Conditions: 10 µM unless noted.
In the next test the test system is IGROV1 ovarian. Conditions: 10 µM unless noted.
In a further test the test system is HS 578T breast. Conditions: 10 µM unless noted.
Another test relates to NCI/ADR-RES ovarian. Conditions: 10 µM unless noted.
The subject of a further test is SK-MEL-2 melanoma. Conditions: 10 µM unless noted.

`CCC(CC)n1c(=O)c(SC2=NC3C(NN2)N(CC)C(=O)N3CC)c(C(=O)O)c2ccccc21` (centres undefined): the growth with EKVX NSCLC was 52.8%; in the test on SN12C renal, 20.1%; in the test with UO-31 renal it was 39.5%; with TK-10 renal, 68.8%; in the test with ACHN renal it was 27.7%; in the test on CAKI-1 renal it was 36.6%. Further, the growth with A498 renal was -10.5% (active); in the test on CCRF-CEM leukemia, 16.6%; in the test on MOLT-4 leukemia it was 16.2%; in the test with SR leukemia, 14.4%; in the test on RPMI-8226 leukemia, 14.4%; in the test with OVCAR-8 ovarian it was 8.01% (active). The growth in the test with OVCAR-5 ovarian is 37.3%; in the test with OVCAR-4 ovarian, 65%; with SK-OV-3 ovarian, 40.6%; with IGROV1 ovarian, 32.6%; with HS 578T breast, 19.3%; in the test on NCI/ADR-RES ovarian it was 20.4%.

As for `CCN1C(=O)N(CC)C2SC(N/N=C/c3ccc(F)cc3)=NC21` (centres undefined), the growth is 17.2% with SK-MEL-2 melanoma; 33.6% with SN12C renal; 50.3% in the test on UO-31 renal; 88.3% with TK-10 renal; 37.3% in the test with ACHN renal; 31.7% in the test on CAKI-1 renal. In addition, the growth in the test with A498 renal was -22.4% (active); with CCRF-CEM leukemia it was 23.2%; in the test with MOLT-4 leukemia it was 23.8%; in the test with SR leukemia, 19.4%; with RPMI-8226 leukemia, 19.6%; in the test on OVCAR-8 ovarian, 2.03% (active). In addition, the growth in the test on OVCAR-5 ovarian is 48.4%; in the test with OVCAR-4 ovarian, 67.2%; in the test on SK-OV-3 ovarian it was 36.6%; with IGROV1 ovarian, 25.1%; in the test on HS 578T breast it was 11.9%; with NCI/ADR-RES ovarian, 0.946% (active).

For `Cc1ccc(NC(=O)c2cc(/C=C/C(=O)NO)cc(C(F)(F)F)c2)cc1Nc1nccc(-c2cccnc2)n1`, the growth in the test with EKVX NSCLC was 28%; with SN12C renal it was 2.25% (active); in the test on UO-31 renal it was 18.8%; in the test on TK-10 renal it was 15.2%; with ACHN renal it was 18.5%; in the test on CAKI-1 renal, 6.2% (active). In addition, the growth with A498 renal is -46.9% (active); with CCRF-CEM leukemia, 5.21% (active); in the test on MOLT-4 leukemia, 5.15% (active); with SR leukemia, 4.9% (active); with RPMI-8226 leukemia it was -13% (active); in the test with OVCAR-8 ovarian, -12.2% (active). Moreover, the growth is 17.4% with OVCAR-5 ovarian; 23% in the test with OVCAR-4 ovarian; -38.3% (active) with SK-OV-3 ovarian; 2.46% (active) with IGROV1 ovarian; -14.5% (active) in the test with HS 578T breast; 87.8% in the test with NCI/ADR-RES ovarian.

With `COc1ccc2c(ccn2C(=O)N2c3ccccc3Sc3ccccc32)c1`, the growth is 4.71% (active) in the test on SK-MEL-2 melanoma; 47.3% with SN12C renal; 55% in the test on UO-31 renal; 65.1% in the test on TK-10 renal; 49.2% in the test on ACHN renal; 30.9% in the test with CAKI-1 renal. Also, the growth with A498 renal was -8.02% (active); in the test on CCRF-CEM leukemia, 18.7%; with MOLT-4 leukemia, 37.2%; with SR leukemia, 22%; with RPMI-8226 leukemia, 16.8%; in the test with OVCAR-8 ovarian it was 31.9%. The growth is 60.6% in the test on OVCAR-5 ovarian; 66.5% in the test with OVCAR-4 ovarian; 42.5% in the test with SK-OV-3 ovarian; 39.2% in the test with IGROV1 ovarian; 19.8% with HS 578T breast; 11.6% in the test on NCI/ADR-RES ovarian.

For the compound `C=CCn1c(SCC(=O)Nc2cccc(C(=O)/C=C/c3ccc(Cl)cc3)c2)nc2ccccc2c1=O`, the growth in the test on EKVX NSCLC is 99.5%; with SN12C renal it was 86.2%; in the test on UO-31 renal, 67.6%; in the test on TK-10 renal, 96.4%; in the test with ACHN renal it was 90.6%; with CAKI-1 renal, 76.8%. Further, the growth is 78% in the test with A498 renal; 96.6% with CCRF-CEM leukemia; 94% with MOLT-4 leukemia; 21% in the test with SR leukemia; 9.15% (active) with RPMI-8226 leukemia; 95% in the test with OVCAR-8 ovarian. Also, the growth was 97.9% in the test on OVCAR-5 ovarian; 87.6% in the test on OVCAR-4 ovarian; 110% in the test on SK-OV-3 ovarian; 96.4% in the test with IGROV1 ovarian; 87.3% in the test on HS 578T breast; 91% with NCI/ADR-RES ovarian.

As for `O=S(=O)(NC1CC2CCC1C2)c1ccc2c(c1)C(=NO)c1cc(S(=O)(=O)NC3CC4CCC3C4)ccc1-2` (centres undefined), the growth is 98.1% in the test with SK-MEL-2 melanoma; 34.6% in the test with SN12C renal; -93% (active) with UO-31 renal; 95.6% with TK-10 renal; -95.4% (active) in the test on ACHN renal; -97.5% (active) in the test with CAKI-1 renal. Also, the growth with A498 renal is 89.4%; in the test on CCRF-CEM leukemia, -18.8% (active); in the test with MOLT-4 leukemia, 47.1%; with SR leukemia it was -7.47% (active); in the test on RPMI-8226 leukemia, -24.6% (active); in the test with OVCAR-8 ovarian, 67%. Further, the growth with OVCAR-5 ovarian was 42.5%; in the test with OVCAR-4 ovarian, -52.4% (active); in the test on SK-OV-3 ovarian, 86.4%; with IGROV1 ovarian it was -73.7% (active); with HS 578T breast it was 86%; with NCI/ADR-RES ovarian, 63.7%.

With `CCOC(=O)/C(F)=C/C1CC1C1CCCCC1` (centres undefined), the growth is 110% in the test on EKVX NSCLC; 103% in the test with SN12C renal; 91.5% with UO-31 renal; 95.3% with TK-10 renal; 105% in the test with ACHN renal; 90.9% in the test with CAKI-1 renal. For the same compound, the growth with A498 renal was 97.2%; in the test on CCRF-CEM leukemia, 114%; with MOLT-4 leukemia it was 102%; with SR leukemia, 111%; in the test on RPMI-8226 leukemia it was 105%; with OVCAR-8 ovarian, 109%. The growth with OVCAR-5 ovarian is 102%; in the test with OVCAR-4 ovarian, 107%; in the test with SK-OV-3 ovarian, 126%; with IGROV1 ovarian it was 110%; in the test on HS 578T breast it was 105%; in the test with NCI/ADR-RES ovarian it was 101%.

With `O=C1/C(=C/c2ccc([N+](=O)[O-])cc2)SC(=Nc2ccccc2)N1Nc1ccccc1`, the growth is 70.9% with EKVX NSCLC; 29.5% with SN12C renal; 37.1% in the test with UO-31 renal; 89.1% in the test on TK-10 renal; 53% in the test on ACHN renal; 38.6% in the test on CAKI-1 renal. For the same compound, the growth with A498 renal is 28.2%; in the test with CCRF-CEM leukemia, 24%; with MOLT-4 leukemia, 3.98% (active); in the test on SR leukemia it was 0.29% (active); in the test with RPMI-8226 leukemia it was 42.7%; with OVCAR-8 ovarian, 50%. Moreover, the growth in the test with OVCAR-5 ovarian was 75.8%; in the test with OVCAR-4 ovarian, 52.9%; in the test on SK-OV-3 ovarian, 102%; in the test with IGROV1 ovarian, 61.9%; in the test with HS 578T breast, 79.1%; in the test on NCI/ADR-RES ovarian, 45.8%.
